The full data set covers some 8,800 targets. This sample favours those with a hit. About 0.5% of all pairs of compound and target were hits. Unmarked numbers belong to inactive results.
Assays:
Assay in all cases: log2 fold change, soluble protein after heating vs DMSO (PISA); higher = thermal stabilisation; K562 lysate, 10 uM; active = over 0.2 and 3.5 SD of the protein, either way, in both replicates (recomputed)
alvocidib = compound: CN1CC[C@H](c2c(O)cc(O)c3c(=O)cc(-c4ccccc4Cl)oc23)[C@H](O)C1 [alvocidib]
Outline: (§1)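 Thermal stability, expressed as log-two fold change relative to solvent controls, is given from duplicates. Crude K562 extract in PBS pH 7.4 with 1 mM MgCl2, at 1 mg/mL protein, was treated with 10 μM compound for 30 min and heated in aliquots for 3 min across 48°C-58°C. After pooling, adjustment to 0.5% NP-40 at 4°C and centrifugation at 21,000xg for 90 min, supernatant protein was measured by TMTpro 16plex LC-MS/MS with channel sums equalised.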

Tubastatin A = compound: CN1CCc2c(c3ccccc3n2Cc2ccc(C(=O)NO)cc2)C1 [Tubastatin A]
Outline: as §1

[1] = compound: CNC(=O)C1=CC=CC=C1NC2=NC(=NC=C2Cl)NC3=C(C=C(C=C3)N4CCOCC4)OC
Outline: as §1

defactinib = compound: CNC(=O)c1ccc(Nc2ncc(C(F)(F)F)c(NCc3nccnc3N(C)S(C)(=O)=O)n2)cc1 [defactinib]
Outline: as §1

[2] = compound: CNc1nc(-c2ccc3c(N)n[nH]c3c2)cc(N2C[C@@H](C(=O)NC3CCCCC3)CC[C@H]2C)n1
Outline: as §1

encorafenib = compound: COC(=O)N[C@@H](C)CNc1nccc(-c2cn(C(C)C)nc2-c2cc(Cl)cc(NS(C)(=O)=O)c2F)n1 [encorafenib]
Outline: as §1

[3] = compound: COC(=O)[C@H](CCSC)NC(=O)C1=C(C=C(C=C1)NC[C@H](CS)N)C2=CC=CC=C2
Outline: as §1

alisertib = compound: COc1cc(Nc2ncc3c(n2)-c2ccc(Cl)cc2C(c2c(F)cccc2OC)=NC3)ccc1C(=O)O [alisertib]
Outline: as §1

[4] = compound: COc1cc2nc(-c3cc(F)ccc3O)nc(N[C@@H]3CNC[C@H]3C(C)(C)O)c2cc1OC
Outline: as §1

gefitinib = compound: COc1cc2ncnc(Nc3ccc(F)c(Cl)c3)c2cc1OCCCN1CCOCC1 [gefitinib]
Outline: as §1

Chain of UniProt Q8NHG7 (Q8NHG7 whole entry, looked up): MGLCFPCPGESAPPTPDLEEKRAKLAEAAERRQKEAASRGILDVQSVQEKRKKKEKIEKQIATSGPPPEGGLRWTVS
Chain of UniProt O43805 (O43805 whole entry, looked up): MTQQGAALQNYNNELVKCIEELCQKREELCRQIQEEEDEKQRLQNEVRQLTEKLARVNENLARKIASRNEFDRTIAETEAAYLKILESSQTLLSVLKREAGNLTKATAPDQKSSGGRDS
Chain of UniProt Q96BD8 (Q96BD8 whole entry, looked up): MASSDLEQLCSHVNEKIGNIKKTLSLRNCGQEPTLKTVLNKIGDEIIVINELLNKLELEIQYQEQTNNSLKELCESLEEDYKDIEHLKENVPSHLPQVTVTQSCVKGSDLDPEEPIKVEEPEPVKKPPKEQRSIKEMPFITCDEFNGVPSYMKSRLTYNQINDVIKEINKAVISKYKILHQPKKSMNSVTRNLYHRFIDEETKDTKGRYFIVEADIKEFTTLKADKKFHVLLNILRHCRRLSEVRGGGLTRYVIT
Chain of UniProt Q6P1M0 (Q6P1M0 whole entry, looked up): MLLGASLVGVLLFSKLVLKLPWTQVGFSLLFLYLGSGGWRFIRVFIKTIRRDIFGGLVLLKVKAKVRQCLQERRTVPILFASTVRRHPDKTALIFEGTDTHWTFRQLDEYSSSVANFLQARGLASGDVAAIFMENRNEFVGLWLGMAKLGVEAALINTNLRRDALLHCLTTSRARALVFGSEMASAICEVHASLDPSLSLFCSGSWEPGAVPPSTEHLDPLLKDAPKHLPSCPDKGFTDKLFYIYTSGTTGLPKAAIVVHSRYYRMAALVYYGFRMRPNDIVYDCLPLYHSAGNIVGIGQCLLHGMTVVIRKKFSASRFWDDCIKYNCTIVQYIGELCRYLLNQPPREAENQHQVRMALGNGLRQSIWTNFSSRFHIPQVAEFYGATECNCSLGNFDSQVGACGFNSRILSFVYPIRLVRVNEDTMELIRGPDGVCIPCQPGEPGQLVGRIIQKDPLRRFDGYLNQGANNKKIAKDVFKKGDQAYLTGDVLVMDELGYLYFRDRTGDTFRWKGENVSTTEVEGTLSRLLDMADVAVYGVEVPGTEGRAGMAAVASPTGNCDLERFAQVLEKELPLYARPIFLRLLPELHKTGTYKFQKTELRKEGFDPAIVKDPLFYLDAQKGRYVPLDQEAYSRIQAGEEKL
Chain of UniProt P05455 (P05455 whole entry, looked up): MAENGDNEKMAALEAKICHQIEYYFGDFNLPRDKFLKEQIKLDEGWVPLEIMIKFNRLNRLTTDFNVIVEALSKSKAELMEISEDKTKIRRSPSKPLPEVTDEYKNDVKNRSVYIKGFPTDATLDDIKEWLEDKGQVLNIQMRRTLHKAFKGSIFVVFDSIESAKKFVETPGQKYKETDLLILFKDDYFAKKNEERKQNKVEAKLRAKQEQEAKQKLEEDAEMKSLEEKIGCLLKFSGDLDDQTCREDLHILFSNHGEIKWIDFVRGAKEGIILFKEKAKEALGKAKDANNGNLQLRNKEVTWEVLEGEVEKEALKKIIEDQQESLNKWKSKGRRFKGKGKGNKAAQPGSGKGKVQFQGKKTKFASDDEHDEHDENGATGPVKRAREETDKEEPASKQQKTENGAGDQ
Chain of UniProt Q13573 (Q13573 whole entry, looked up): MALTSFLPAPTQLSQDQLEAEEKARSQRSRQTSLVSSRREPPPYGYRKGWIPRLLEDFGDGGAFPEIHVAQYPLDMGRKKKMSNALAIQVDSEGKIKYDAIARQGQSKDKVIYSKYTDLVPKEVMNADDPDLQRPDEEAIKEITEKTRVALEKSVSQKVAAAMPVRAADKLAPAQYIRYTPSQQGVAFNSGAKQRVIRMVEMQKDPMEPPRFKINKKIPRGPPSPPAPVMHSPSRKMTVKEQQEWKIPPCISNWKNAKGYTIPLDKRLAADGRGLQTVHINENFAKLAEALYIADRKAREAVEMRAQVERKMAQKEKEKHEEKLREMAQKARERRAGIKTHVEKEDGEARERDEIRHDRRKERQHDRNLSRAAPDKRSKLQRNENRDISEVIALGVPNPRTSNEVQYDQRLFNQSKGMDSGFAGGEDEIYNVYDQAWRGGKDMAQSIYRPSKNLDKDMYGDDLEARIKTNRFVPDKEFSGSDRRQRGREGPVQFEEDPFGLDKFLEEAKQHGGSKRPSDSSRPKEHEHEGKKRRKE
Chain of UniProt Q86US8 (Q86US8 whole entry, looked up): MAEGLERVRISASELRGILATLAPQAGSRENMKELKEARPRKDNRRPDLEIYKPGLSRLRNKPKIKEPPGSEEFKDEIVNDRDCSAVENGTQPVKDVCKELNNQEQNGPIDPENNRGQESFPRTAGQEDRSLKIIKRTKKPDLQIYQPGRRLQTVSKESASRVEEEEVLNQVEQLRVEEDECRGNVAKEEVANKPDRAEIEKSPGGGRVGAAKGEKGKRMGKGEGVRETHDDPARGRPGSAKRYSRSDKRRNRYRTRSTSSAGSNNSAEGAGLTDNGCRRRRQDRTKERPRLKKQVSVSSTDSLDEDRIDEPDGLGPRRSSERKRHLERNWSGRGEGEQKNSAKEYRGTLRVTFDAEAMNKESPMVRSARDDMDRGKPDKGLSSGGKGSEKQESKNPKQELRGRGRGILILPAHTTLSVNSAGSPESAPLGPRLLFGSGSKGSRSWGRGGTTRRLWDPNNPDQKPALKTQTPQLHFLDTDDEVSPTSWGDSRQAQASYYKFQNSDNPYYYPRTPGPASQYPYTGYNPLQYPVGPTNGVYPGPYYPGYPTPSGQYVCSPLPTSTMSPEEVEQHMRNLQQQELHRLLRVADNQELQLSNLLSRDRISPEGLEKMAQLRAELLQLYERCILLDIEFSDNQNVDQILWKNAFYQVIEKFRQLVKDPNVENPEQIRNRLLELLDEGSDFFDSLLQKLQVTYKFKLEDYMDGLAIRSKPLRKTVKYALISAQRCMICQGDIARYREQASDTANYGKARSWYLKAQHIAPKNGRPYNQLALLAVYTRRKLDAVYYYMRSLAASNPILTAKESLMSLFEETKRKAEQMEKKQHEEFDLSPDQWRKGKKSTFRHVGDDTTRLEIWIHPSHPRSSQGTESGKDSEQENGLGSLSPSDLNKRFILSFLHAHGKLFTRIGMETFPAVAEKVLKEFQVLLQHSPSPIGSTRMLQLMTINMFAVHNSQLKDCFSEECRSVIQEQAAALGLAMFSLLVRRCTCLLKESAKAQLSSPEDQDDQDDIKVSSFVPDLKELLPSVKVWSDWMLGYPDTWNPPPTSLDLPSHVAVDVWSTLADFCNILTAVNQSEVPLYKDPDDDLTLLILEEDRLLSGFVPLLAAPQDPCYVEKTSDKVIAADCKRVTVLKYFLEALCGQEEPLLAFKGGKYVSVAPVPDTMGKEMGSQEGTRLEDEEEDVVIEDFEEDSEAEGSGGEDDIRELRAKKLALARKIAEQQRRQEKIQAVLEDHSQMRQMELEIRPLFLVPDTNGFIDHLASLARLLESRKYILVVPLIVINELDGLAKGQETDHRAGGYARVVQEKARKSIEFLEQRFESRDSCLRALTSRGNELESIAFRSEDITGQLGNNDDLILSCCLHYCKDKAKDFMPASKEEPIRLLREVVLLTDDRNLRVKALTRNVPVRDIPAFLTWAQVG
Chain of UniProt Q16637 (Q16637 whole entry, looked up): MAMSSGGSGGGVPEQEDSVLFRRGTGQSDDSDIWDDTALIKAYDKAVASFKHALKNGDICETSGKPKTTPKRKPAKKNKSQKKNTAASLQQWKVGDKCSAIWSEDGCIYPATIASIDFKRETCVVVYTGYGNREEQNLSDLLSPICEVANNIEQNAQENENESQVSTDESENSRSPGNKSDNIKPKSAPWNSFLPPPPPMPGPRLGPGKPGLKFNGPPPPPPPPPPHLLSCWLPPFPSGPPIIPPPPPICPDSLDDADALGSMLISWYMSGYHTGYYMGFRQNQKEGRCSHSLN
Chain of UniProt Q9NYA1 (Q9NYA1 whole entry, looked up): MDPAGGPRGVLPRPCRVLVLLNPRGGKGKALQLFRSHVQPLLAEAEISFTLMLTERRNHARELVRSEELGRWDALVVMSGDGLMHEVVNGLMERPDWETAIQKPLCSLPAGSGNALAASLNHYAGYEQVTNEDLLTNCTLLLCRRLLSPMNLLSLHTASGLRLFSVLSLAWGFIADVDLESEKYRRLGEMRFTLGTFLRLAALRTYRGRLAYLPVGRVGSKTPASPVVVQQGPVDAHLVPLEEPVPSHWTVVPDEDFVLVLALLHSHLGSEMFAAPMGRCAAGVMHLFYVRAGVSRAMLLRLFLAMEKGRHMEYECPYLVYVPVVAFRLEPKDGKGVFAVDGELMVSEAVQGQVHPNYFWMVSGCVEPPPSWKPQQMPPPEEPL
Chain of UniProt Q8WUM9 (Q8WUM9 whole entry, looked up): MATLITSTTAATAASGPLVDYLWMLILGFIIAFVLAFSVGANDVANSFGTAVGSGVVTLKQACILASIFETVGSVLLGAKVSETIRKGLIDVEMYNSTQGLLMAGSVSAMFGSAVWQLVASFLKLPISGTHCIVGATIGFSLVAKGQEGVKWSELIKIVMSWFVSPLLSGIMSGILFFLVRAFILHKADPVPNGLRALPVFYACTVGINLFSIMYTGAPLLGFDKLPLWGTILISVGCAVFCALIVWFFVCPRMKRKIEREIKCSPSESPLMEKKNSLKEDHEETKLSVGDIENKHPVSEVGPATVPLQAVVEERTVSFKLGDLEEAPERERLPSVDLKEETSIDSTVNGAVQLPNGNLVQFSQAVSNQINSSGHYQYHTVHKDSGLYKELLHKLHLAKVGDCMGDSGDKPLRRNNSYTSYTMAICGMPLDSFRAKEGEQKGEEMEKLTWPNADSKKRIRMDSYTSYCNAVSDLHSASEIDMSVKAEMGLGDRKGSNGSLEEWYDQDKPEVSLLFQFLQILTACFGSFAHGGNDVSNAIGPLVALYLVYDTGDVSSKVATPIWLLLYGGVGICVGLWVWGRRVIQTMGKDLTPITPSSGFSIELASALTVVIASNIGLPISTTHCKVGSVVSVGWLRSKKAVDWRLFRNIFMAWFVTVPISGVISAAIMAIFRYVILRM

Target	log2 fold change (alvocidib)	log2 fold change (Tubastatin A)	log2 fold change [1]	log2 fold change (defactinib)	log2 fold change [2]	log2 fold change (encorafenib)	log2 fold change [3]	log2 fold change (alisertib)	log2 fold change [4]	log2 fold change (gefitinib)
SLC20A1 (UniProt Q8WUM9)	0.002	0.054	-0.012	-0.155	0.016	-0.039	-0.057	-0.026	0.036	0.05
TANK (UniProt Q92844)	0.066	-0.043	0.25	0.044	0.068	-0.006	-0.309 (active)	-0.006	-0.024	-0.047
SVIP (UniProt Q8NHG7)	-0.014	0.028	-0.017	0.025	0.098	-0.042	-0.055	0.05	-0.039	-0.099
SPAG5 (UniProt Q96R06)	-0.019	-0.119	0.031	0.008	0.003	0.071	-0.081	-0.01	-0.017	0.019
SMAD2 (UniProt Q15796)	-0.058	0.009	0.167	0.01	0.038	-0.01	0.03	-0.069	0.006	0.016
SLC27A2 (UniProt O14975)	0.005	-0.009	0.216	-0.044	0.172	0.063	0.019	0.002	0.017	-0.089
TAF9 (UniProt Q16594)	0.032	-0.026	0.014	-0.03	-0.004	0.099	-0.041	0.004	0.038	0.084
TANGO6 (UniProt Q9C0B7)	-0.094	-0.031	-0.005	-0.047	0	-0.024	-0.009	-0.022	0.027	0.117
SSB (UniProt P05455)	0.057	0.018	-0.02	-0.019	-0.015	-0.029	0.022	-0.003	0.002	-0.008
SNAP23 (UniProt O00161)	0.035	0.015	-0.027	-0.002	-0.01	0	-0.033	-0.015	0.005	0.02
SHC1 (UniProt P29353)	0.144									
SMG6 (UniProt Q86US8)	-0.067	-0.062	-0.112	-0.027	-0.059	0.148	-0.01	-0.044	0.008	-0.069
SLC29A2 (UniProt Q14542)	-0.134	-0.018	0.187	-0.011	-0.042	0.025	0.007	-0.031	0.008	0.046
SNW1 (UniProt Q13573)	0.023	0.051	0.02	0.006	0.073	0.02	-0.119	0.014	-0.003	-0.03
STOML2 (UniProt Q9UJZ1)	-0.017	0.095	-0.009	0.017	0.022	-0.007	-0.055	-0.004	0.052	0.08
STK24 (UniProt B4DR80)	-0.029	0.02	-0.022	0.11	-0.008	-0.012	-0.039	-0.037	0.078	-0.052
SMN1 (UniProt Q16637)	-0.05	-0.173	0.017	-0.023	-0.01	0.03	0.149	0.062	-0.024	-0.064
SNX6, A0A0A0MRI2	0.076	-0.051	0.004	0.008	-0.024	0.007	0.171	-0.008	-0.003	-0.01
SSNA1 (UniProt O43805)	0.016	0.038	0.043	-0.036	0.109	0.023	-0.115	0.027	-0.014	0.013
SLC27A4 (UniProt Q6P1M0)	-0.019	-0.021	-0.009	-0.157	-0.062	0.135	0.006	0.039	0.062	-0.067
SRM (UniProt P19623)	0.008	-0.014	-0.014	-0.03	-0.03	-0.011	0.083	-0.03	0.016	0.011
SMARCAD1 isoform 2 (UniProt Q9H4L7)	-0.007	-0.13	0.037	0.03	0.003	0.029	0.052	-0.018	0.004	0.028
SMC4 (UniProt Q9NTJ3)	0.03	-0.079	-0.006	-0.003	-0.008	0.004	0.024	0.001	0	-0.024
SLC38A10 (UniProt Q9HBR0)	-0.036	0.074	-0.015	0.023	0.04	0.037	-0.06	-0.032	0.032	-0.046
SLC26A6 (UniProt Q9BXS9)	-0.095	-0.05	-0.004	0.055	0.086	-0.016	-0.111	0.06	-0.056	-0.022
SKA1 (UniProt Q96BD8)	-0.046	-0.064	0.001	0.015	-0.008	0.129	-0.055	-0.017	0.017	-0.006
SMAD9 (UniProt O15198)	0.008	-0.075	0.089	-0.081	0.011	0.014	-0.014	0.052	0.047	-0.028
SP1 (UniProt P08047)	-0.017	-0.013	0.053	0.03	0.104	0.073	-0.087	0.005	-0.06	0.003
SPHK1 isoform 2 (UniProt Q9NYA1)	0.023	-0.114	0.046	0.076	-0.175	0.018	0.006	0.045	0.022	0.069
SPATS2 (UniProt Q86XZ4)	0.039	-0.075	0.019	0.353	0.036	0.066	-0.195	-0.015	-0.047	0

Reference: the supplement of paper PMC10849652
